Assay results published in PubChem BioAssay (NCI).
The panel holds about 83,000 compounds, 20% with a hit somewhere; the sample as a whole holds those more often.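 Compound tested at a single concentration for 48 hours in 96-well plates; a percent growth value below 10 was scored as active.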 Activity calls are given as the source filed them.

How the values were obtained:
Assay in all cases: NCI-60 one-dose screen, 48 h (100 = growth as untreated, 0 = no growth, -100 = all killed)
Conditions in all cases: 10 µM unless noted
T-47D breast = test system: T-47D breast
BT-549 breast = test system: BT-549 breast
MDA-MB-435 melanoma = test system: MDA-MB-435 melanoma
SW-620 colon = test system: SW-620 colon
HCT-116 colon = test system: HCT-116 colon
HCC-2998 colon = test system: HCC-2998 colon
KM12 colon = test system: KM12 colon
MDA-MB-468 breast = test system: MDA-MB-468 breast
MCF7 breast = test system: MCF7 breast

Measured: growth

COc1ccc(-c2ccc(SCC(=O)Nc3ccc(S(N)(=O)=O)cc3Br)nn2)cc1
inactive: T-47D breast 76.9% | BT-549 breast 49.3% | MDA-MB-435 melanoma 108% | SW-620 colon 91.3% | HCT-116 colon 79.4% | HCC-2998 colon 99.3% | KM12 colon 88.7%

CC12CC[C@@H]3[C@]4(C)COC(c5cn[nH]c5-c5ccc(Br)cc5)O[C@@H]4CC[C@@]3(C)[C@@H]1CC(C1=CCOC1=O)O2 (some centres undefined)
active: MDA-MB-468 breast 9.94%
inactive: T-47D breast 16.3% | BT-549 breast 21.7% | MDA-MB-435 melanoma 51.8% | SW-620 colon 62.1% | HCT-116 colon 23.4% | HCC-2998 colon 55.8% | KM12 colon 39%

O=C(CN1C(=O)/C(=C/c2ccccc2F)SC1=S)N1CCOCC1
active: MDA-MB-468 breast -7.25%
inactive: T-47D breast 61.4% | BT-549 breast 111% | MDA-MB-435 melanoma 94.1% | SW-620 colon 32.6% | MCF7 breast 35.3% | HCC-2998 colon 116% | KM12 colon 99.1%

COc1ccc(-c2nc3cc(C)ccc3n2CC(=O)N=Nc2c(O)[nH]c3ccc(OC)cc23)cc1
active: T-47D breast -60% | BT-549 breast -85.4% | MDA-MB-435 melanoma -67.8% | SW-620 colon -48.2% | MCF7 breast -50.3% | HCC-2998 colon -67.9% | KM12 colon -79.5% | MDA-MB-468 breast -77.1%

Cn1cc(-c2cc(N)n3nc(-c4cn(C)c5ccc(Cl)cc45)cc3n2)c2ccccc21
inactive: T-47D breast 101% | BT-549 breast 118% | MDA-MB-435 melanoma 101% | SW-620 colon 114% | MCF7 breast 98.8% | HCC-2998 colon 105% | KM12 colon 109% | MDA-MB-468 breast 96.4%

COc1cccc(/C=C/c2nc3ccccc3c(=O)n2CC(=O)Nc2ccc(Cl)cc2)c1
inactive: BT-549 breast 86.8% | MDA-MB-435 melanoma 95.4% | SW-620 colon 68.1% | HCT-116 colon 38.4% | HCC-2998 colon 91% | KM12 colon 77.8% | MDA-MB-468 breast 108%
active: T-47D breast 6.29%

COc1c(F)ccc(C(=O)Nc2ccc3nc(NC(=O)C4CCCN(S(=O)(=O)c5cccc(Cl)c5)C4)sc3c2)c1F (centres undefined)
inactive: T-47D breast 53.1% | BT-549 breast 76% | MDA-MB-435 melanoma 90.9% | SW-620 colon 98.6% | HCT-116 colon 64.4% | HCC-2998 colon 102% | KM12 colon 82.2%
